An excerpt weighted towards active compounds, which were near 1.3% of everything screened.
PvdQ inh = P. aeruginosa PvdQ acylase inhibitors, primary screen, biochemical, fluorescence, plate reader and imaging, single point | purified PvdQ acylase | inhibition, % at 10 µM | 0.063% of 340,000 active | AID 488965, 2010; in the data active means inhibition above about 30%, passing the limit was not always enough;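 further: 0% = vehicle neutral wells and 100% = reference inhibitor wells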
HTR5A ag ctr = HTR5A agonists in luminescence cell assay, primary screen, counter-screen for OPRM1-OPRD1 heterodimer agonist project, full-deck HTS. 5-hydroxytryptamine receptor 5A (Homo sapiens), P47898. cell-based. activation, % at 9.3 µM. 0.61% of 340,000 active. AID 504692, 2011; in the data active means activation mostly above about 9.5%, no sharp cut-off; inactive means mostly below about 7.6%;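 further: 0% = cells with vehicle only and 100% = reference agonist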
Target sequence (P47898 whole entry, looked up): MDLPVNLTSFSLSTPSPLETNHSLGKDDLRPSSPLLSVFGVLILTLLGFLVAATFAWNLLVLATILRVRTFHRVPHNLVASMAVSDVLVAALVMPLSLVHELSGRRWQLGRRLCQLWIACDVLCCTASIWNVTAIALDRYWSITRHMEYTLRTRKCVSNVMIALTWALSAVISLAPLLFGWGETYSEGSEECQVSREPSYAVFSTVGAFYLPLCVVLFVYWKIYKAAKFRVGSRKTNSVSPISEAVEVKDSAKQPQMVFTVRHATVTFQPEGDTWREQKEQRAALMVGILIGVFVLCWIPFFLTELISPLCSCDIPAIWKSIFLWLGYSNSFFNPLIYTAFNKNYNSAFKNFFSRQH
Yeast superoxide = reduction of superoxide in aged yeast, primary screen, HTS; S. cerevisiae aged cells, superoxide DHE fluorescence; active compounds read low; superoxide response (% of plate mean), % at 10 µM; 0.18% of 330,000 active; AID 2690, 2010;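 active means superoxide response under a set limit, about three screen SD below normal, cut at about 65% in these data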;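 further: yeast aged for seven days with compound at 30 °C before DHE staining; 100% = average MFI of all compound-treated wells on the plate with controls excluded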
OPRM1-OPRD1 ag = agonists of OPRM1-OPRD1 heterodimerization, primary screen, cell-based, luminescence | Mu-type opioid receptor (Homo sapiens) + Delta-type opioid receptor (Homo sapiens), … | cells | activation, % at 9.3 µM | 0.3% of 340,000 active | AID 504326, 2011; in the data active means activation above about 18%;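 further: 0% = vehicle-treated cells and 100% = reference agonist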
MOR-DOR inv ag = inverse agonists of MOR-DOR heterodimerization, primary screen, cell-based, luminescence | Mu-type opioid receptor (Homo sapiens) + Delta-type opioid receptor (Homo sapiens), … | cell-based MOR-DOR heterodimer luminescence, inverse agonism | inhibition, % at 9.3 µM | 0.21% of 340,000 active; in the data active means inhibition above about 22%, passing the limit was not always enough;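 further: 0% = cells with DMSO and 100% = wells without cells with DMSO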
HTR5A inv ctr = HTR5A inverse agonists in luminescence cell assay, primary screen, counter-screen for OPRM1-OPRD1 heterodimer inverse agonist project, full-deck HTS. 5-hydroxytryptamine receptor 5A (Homo sapiens), P47898. HTR5A cell line, inverse agonism. inhibition, % at 9.3 µM. 0.083% of 340,000 active. AID 504634, 2011; in the data active means inhibition mostly above about 23%, no sharp cut-off; inactive means mostly below about 18%;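 further: 0% = cells with DMSO and 100% = no-cell wells with DMSO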
OPRM1-D1 inv cf = inverse agonists of MOR-DOR heterodimerization, confirmation, cell-based, luminescence; shares compounds with MOR-DOR inv ag; cells expressing OPRM1/OPRD1 heterodimer; inhibition, % at 9.3 µM; 20% of 580 active; in the data active means inhibition above about 32%;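 further: 0% = cells with DMSO and 100% = wells lacking cells with DMSO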
HTR5A inv ctr2 = HTR5A inverse agonists, counter-screen for OPRM1-OPRD1 inverse agonist project, cell-based, luminescence | shares compounds with MOR-DOR inv ag | HTR5A-expressing cells, inverse agonism | inhibition, % at 9.3 µM | 580 tested, under 10 active; call rule not given here;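 further: 0% = cells with DMSO and 100% = no-cell wells with DMSO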
* marks the source's active call; other numbers are inactive results; i = inactive; . = not tested or not shown.

SMILES	PvdQ inh	HTR5A ag ctr	Yeast superoxide	OPRM1-OPRD1 ag	MOR-DOR inv ag	HTR5A inv ctr	OPRM1-D1 inv cf	HTR5A inv ctr2
Cc1ccc(-c2ccccc2NC(=O)C2C3C=CC(C3)C2C(=O)O)o1 (stereo unspecified)	-7.6	-2.0	108.5	-5.8	34.5*	-6.8	-39.2	0.7
CCCCCc1cc(=O)[nH]c(=S)[nH]1	-15.7	3.0	89.2	-2.6	13.2	-10.9	.	.
O=C1c2ccccc2C(=O)N1CC(O)COc1ccccc1Cl (stereo unspecified)	7.7	-1.9	90.6	-0.8	3.5	7.0	.	.
O=C(CCOc1ccccc1)OCC(=O)c1cc2ccccc2o1	2.9	-3.9	98.5	-8.8	37.0*	9.7	-13.8	28.0
Cc1ccc(C(=O)CCC(=O)OCC(=O)NNC(=O)c2ccc([N+](=O)[O-])cc2)cc1	5.4	-3.3	115.7	-0.4	1.7	9.2	.	.
O=C(CCC(=O)OCC(=O)c1cccc([N+](=O)[O-])c1)Nc1cccc(Cl)c1Cl	-13.5	-6.1	93.9	-11.0	68.6*	30.2	64.2*	23.7
Cc1cc(C(C)(C)C)c(O)c(C(C)(C)C)c1	5.4	3.7	99.2	-1.4	7.3	-13.1	.	.
COc1cc(OC)cc(C(=O)NC(=S)Nc2nnn(C)n2)c1	5.8	-1.4	99.9	-8.2	41.1*	0.7	24.8	7.0
O=[N+]([O-])c1ccc(/C=N/N/C(=N/c2ccccn2)c2ccccn2)cc1	-4.9	-1.7	90.1	3.1	-18.0	3.4	.	.
O=C(c1ccccc1[N+](=O)[O-])N1CC2C3C=CC(C3)C2C1 (stereo unspecified)	-12.1	1.8	85.8	-3.5	17.2	-5.2	.	.
CCOc1ccccc1N(CC(=O)NC1CCCCC1)S(=O)(=O)c1ccc(C)cc1	-1.5	0.2	96.7	1.0	-7.8	-0.4	.	.
COc1ccc([C@@H](OC)[C@@]2(Cc3ccc(O)cc3)N=C(N)N(C)C2=O)cc1	-20.6	-2.7	116.6	-1.2	6.6	12.4	.	.
Cc1ccccc1NC(=O)CCC(=O)OCC(=O)c1cccc([N+](=O)[O-])c1	-8.0	-9.8	94.5	-13.1	59.7*	33.1	i	3.8
COc1cccc(C(=O)N(Cc2ccco2)c2c(N)n(Cc3ccccc3)c(=O)[nH]c2=O)c1	-0.9	-6.1	99.6	-3.9	15.3	2.7	.	.
COc1ccc(C(=O)O)cc1NC(=S)NC(=O)C(c1ccccc1)c1ccccc1	-3.1	2.9	106.6	-0.2	1.0	15.1	.	.
COc1ccc(/C=C/C(=O)c2ccc(O)cc2)cc1	20.3	-2.1	87.3	-2.1	10.5	-2.4	.	.
CC(C)(C)OC(=O)C[C@@H]1C/C=C\C[C@H](CC(=O)N(CCO)Cc2ccccc2)C(=O)NC[C@@H](c2ccccc2)OC1=O	11.2	-10.0	114.4	-12.2	56.3*	36.3	-426.6	-0.9
Cc1ccc(C(=O)COC(=O)c2cnccn2)cc1[N+](=O)[O-]	4.6	-6.7	101.4	-10.6	53.9*	18.8*	33.3*	17.1
NS(=O)(=O)c1ccc(N=C2C(=O)Nc3ccccc32)cc1	0.7	-2.5	82.1	-11.6	64.4*	6.5	27.0	-6.7
O=C(COC(=O)c1ccccn1)c1cccc(Br)c1	2.3	-2.2	88.3	-7.2	37.1*	16.6	13.8	9.0
CCOc1ccc2c(c1)/C(=N/N1C(=O)c3ccccc3C1=O)C(=O)N2	-12.5	-7.4	102.4	-7.4	42.0*	19.3	-7.1	7.3
O=C1Nc2ccccc2C1=Nc1cccc([N+](=O)[O-])c1	-16.6	1.0	98.9	-8.3	48.1*	-3.9	-137.7	-11.8
O=C(C[n+]1ccccc1)NNc1ccccc1	-6.0	-0.4	93.4	-5.8	32.6*	-20.7	23.6	-16.1

High-throughput results as filed in PubChem.
